High-throughput results: PubChem, several laboratories
Shown are actives, neighbours in structure and some others; about 7.1% of the full set was active somewhere.
Cav32 inh: human Cav3.2 channel inhibition, primary screen. 100,000 tested, 4% active. O95180. AID 449739. Cav3.2-expressing cells, Fluo-4 calcium fluorescence FDSS; stronger effect = lower value. B-score at 10 µM;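 active means single-dose well whose peak fluorescence ratio is a statistical outlier from its plate by either plate-standardised score or position-corrected B-score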
M1 antag: blocks the rat M1 muscarinic receptor response to acetylcholine. P08482. CHO-M1 cells, Fluo-4 calcium, ACh EC80 antagonist mode; stronger effect = lower value. B-score at 10 µM. 64,000 tested, 3.4% active;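 active means calcium fluorescence response, raw or row-and-column corrected B-score, differing from the plate sample mean either way at a set confidence level, mostly lower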
PTK2B oligo ant: blocks oligomerization of human Pyk2 in cells. Q14289. Q293 cells, Pyk2 FERM NanoBiT luminescence; stronger effect = lower value. z-score (the deposit names both 25 µM and 10 µM). 99,000 tested, 0.83% active;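 active means Z-score of -3 or lower, scaled per plate to the spread of control and sample wells; inactive means z-score above -3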;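 further: negative z-score means lost luminescence so less FERM oligomerization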
M1 agonist: agonists of M1 muscarinic receptor. CHO-M1 cells, Fluo-4 calcium fluorescence, agonist mode; stronger effect = higher value. B-score at 10 µM. 64,000 tested, 3% active. AID 626;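 active means fluorescence rise, raw or as B-score row- and column-corrected plate score, outside the 99.7% band of its plate's samples, either direction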
* hit, by the source's call; . = no result shown.

SMILES	Cav32 inh	M1 antag	PTK2B oligo ant	M1 agonist
Cc1c(C(=O)NCc2ccc3c(c2)OCO3)oc2ccc(S(=O)(=O)N3CCCCCC3)cc12	-2.49	-0.24	0.16	0.773
COc1ccc(C(c2nnnn2C2CCCC2)N2CCN(c3ccccc3)CC2)cc1 (centres undefined)	-5.16*	.	-1.96	.
CCC(C)(C)NC(=O)C(c1ccc(F)cc1)N(Cc1ccco1)C(=O)CCC(=O)Nc1ccccn1 (centres undefined)	-8.77*	0.294	-0.32	0.674
COC(=O)CSC1=C(C#N)C(c2ccc(C(C)C)cc2)CC(=O)N1 (centres undefined)	-0.182	-0.689	.	1.16
CCOC(=O)C1=NN(c2ccccc2)C2(S1)SC(C(C)=O)=C(C)N2c1ccccc1 (centres undefined)	-4.78*	.	0.93	.
Cc1cccc(C)c1NC(=O)C(c1ccc(Cl)cc1Cl)N1CCCCC1 (centres undefined)	-5.04*	.	-1.03	.
CC(C)[C@H](NC(=O)OC(C)(C)C)c1nnc(SCC(=O)Nc2ccc(Br)cc2)o1	-6.72*	-0.602	0.42	0.778
CCOc1ccc(NC(=O)C2CCCN(S(=O)(=O)c3cccc4nsnc34)C2)cc1 (centres undefined)	0.386	.	-0.57	.
CC1(C)N=C(SCC(=O)Nc2ccc(Cl)cc2)C(c2ccc(Cl)cc2)=N1	-0.758	.	0.24	.
Cc1cc2n(n1)C(c1ccc(N(C)C)cc1)Nc1ccccc1-2 (centres undefined)	-7.18*	0.0999	-0.73	-0.00768
O=C(Nc1ccc(N2CCCC2)cc1)c1cccc(F)c1	-5.68*	-0.159	-0.58	0.737
CSCC[C@H](NC(=O)OC(C)(C)C)c1nnc(SCC(=O)Nc2c(C)cccc2C)o1	0.0316	2.04*	-0.74	1
COc1ccc(S(=O)(=O)N2CCCN(S(=O)(=O)c3ccc(OC)cc3C)CC2)c(C)c1	0.0716	.	-1.5	.
CCN(CC)S(=O)(=O)c1cccc(-c2nnc(SCc3nnc(-c4cccs4)o3)n2N)c1	0.648	-0.357	0.58	0
Cc1oc(C)c2c(=O)ccc3c(c12)OC(N)=C(C#N)C3c1ccccc1 (centres undefined)	.	0.561	0.15	-0.000908
O=C(CSc1nnc(-c2ccc(OC(F)F)cc2)o1)NCc1cccs1	-0.561	.	0.87	.
COc1ccc(/C=N/Nc2ccccc2)cc1Cn1nc(C)c([N+](=O)[O-])c1C	-1.68	.	-0.48	.
CCOC(=O)CN1C(=O)N[C@H](c2ccc(Br)cc2)C(C(C)=O)=C1C	0.313	.	.	.
Cc1cc(/C=C(\C#N)C(=O)NCc2cccs2)c(C)n1-c1ccccc1F	-4.76*	.	-1.66	.
Cc1ccccc1NC(=O)c1csc2c1CCCC2	-1.25	.	-0.55	.
CC1Cc2ccccc2N1C(=O)Cn1c(=O)oc2cc(S(=O)(=O)NC3CCCC3)ccc21 (centres undefined)	-8.86*	-1.11	.	-0.257
CCc1nc(SCC(=O)N2CCN(c3ccccc3)CC2)c2c(=O)n(C)c(=O)n(C)c2n1	0.0793	-1.31	.	0.816
COc1cccc(-n2c(CN3CCN(c4ccccc4)CC3)nc3ccc([N+](=O)[O-])cc3c2=O)c1	.	.	-2.5	.
CCOC(=O)C(C)n1cnc2c(nnn2Cc2ccc(Cl)cc2)c1=O (centres undefined)	-4.48*	-0.0358	0.43	-0.967
Cc1ccc(S(=O)(=O)NNc2nc3ccccc3nc2C(F)(F)F)cc1	-3.43*	.	0.23	.
SMILES	Cav32 inh	M1 antag	PTK2B oligo ant	M1 agonist
O=C1CC(C(=O)N2CCOCC2)C2(CCCCC2)O1 (centres undefined)	0.0437	.	1.73	.
CCC(=O)n1nc(NCc2ccccc2OC)nc1NCc1ccccc1OC	-7.94*	-1.18	-0.92	0.705
Cc1ccn2cc(CNC(=O)c3ccc(Br)o3)nc2c1	0.379	-1.82	.	-1.29
O=c1oc2ccccc2n1CCn1c2ccccc2c2nc3ccccc3nc21	1.21	-0.0453	-3.11*	1.67
CCO[C@H]1OC(C(=O)N2CCN(Cc3ccc4c(c3)OCO4)CC2)=C[C@@H](C2CC2)[C@@H]1CCCO	1	.	.	.
O=C(COC(=O)C1(c2ccc(F)cc2)CCCC1)N1CCN(C(=O)c2ccco2)CC1	-5.36*	-1.65	-0.06	-2.06
Cc1ccc(NC(=O)C(c2ccc(Cl)cc2)N2CCCCC2)cc1 (centres undefined)	-7.02*	.	-1.28	.
O=C(C1CC1)N1CCc2cc(Br)cc(S(=O)(=O)NCC3COc4ccccc4O3)c21 (centres undefined)	-4.15*	0	-0.51	1.38
Cc1ccc(C(=O)COC(=O)CCC(=O)Nc2cccc(Cl)c2)cc1[N+](=O)[O-]	.	.	0.34	.
c1ccc2c(c1)OCC(c1csc3ncnc(N4CCCC4)c13)O2 (centres undefined)	-5.08*	.	-1.15	.
Cc1ccc2[nH]c(=O)c(CN(CCO)C(=O)N(C)C)cc2c1	-0.636	.	-0.39	.
COc1ccc(Cn2nnnc2C(c2cccs2)N2CCCCCC2)cc1 (centres undefined)	-4.13*	.	-1.31	.
COc1cccc(C2(CSc3nnc(-c4cc(OC)c(OC)c(OC)c4)o3)OCCO2)c1	.	.	-0.42	.
CC(=O)Oc1cc2c(C(=O)NCc3ccncc3)c(C)oc2c2ccccc12	0.803	2.01*	.	6.13*
COc1ccc(-c2cn3cccnc3n2)cc1NC(=O)c1ccc(Br)o1	1.64	-0.545	-3.18*	2.32
CC(=O)c1ccccc1OCCn1nnc(-c2ccc(C)cc2)n1	-5.11*	-0.0971	-2.21	-0.642
N/C(Cc1ccc([N+](=O)[O-])cc1)=N\OC(=O)C(c1ccccc1)c1ccccc1	-3.38*	.	0.28	.
Fc1ccc(Cn2nnnc2C(c2ccc(Cl)cc2)N2CCSCC2)cc1 (centres undefined)	-7.11*	.	-0.74	.
Cc1c(C(=O)OC(C)C)nnn1-c1nonc1N	-0.822	.	-0.15	.
CCC(C)Nc1nc2c(c(=O)n(C)c(=O)n2C)n1Cc1cccc(C)c1 (centres undefined)	-0.124	13.4*	-0.13	0.61
CNC(=S)N1N=C(c2ccc(OC)cc2)CC1c1ccc(N(C)C)cc1 (centres undefined)	-4.12	.	-0.2	.
CC(c1ccccc1)N1CCn2c(nc3cc(NC(=O)NC4CCCCC4)ccc32)C1 (centres undefined)	-1.16	.	-0.23	.
CCCC(C)C(=O)Nc1ccc2c(c1)OCCO2 (centres undefined)	-0.0911	0.427	-0.01	-0.61
CC(=O)OC1CC(C)N(C(=O)c2ccccc2)c2ccc(C)cc21 (centres undefined)	0.113	0.966	-1.08	0.489
CC(=O)Nc1sc2c(c1C(c1ccc(Cl)cc1)N1CCOCC1)CCCC2 (centres undefined)	.	.	-1.99	.
SMILES	Cav32 inh	M1 antag	PTK2B oligo ant	M1 agonist
CCN(CC)c1ccc(-c2nnc(SCC(=O)Nc3ccccc3C#N)n2-c2ccccc2)cc1	-2.38	.	-0.14	.
COc1cccc(OC)c1-c1nn2c(-c3ccccc3Cl)nnc2s1	-3.24	-0.0256	-3.02*	2
O=C(NCc1ccco1)C1(c2ccc(Br)cc2)CCCC1	-2	.	-0.26	.
COc1ccc(C(c2nnnn2C2CCCC2)N2CCC(C)CC2)c(OC)c1 (centres undefined)	.	-0.64	-2.68	-0.0907
COc1ccc(COC[C@H](C)[C@H](O)[C@@H](C)[C@H]2OC(=O)[C@@H]2C)cc1	-0.878	.	.	.
Cc1cc(=O)oc(C)c1C(=O)NCc1ccccc1	0.381	.	0.78	.
Oc1ccc(-c2nccc(-c3cccs3)n2)cc1	0.00771	.	-1.95	.
CCC(C)(C)NC(=O)C(c1ccc(C)cc1)N(Cc1ccco1)C(=O)CCC(=O)Nc1nccs1 (centres undefined)	-4.84*	.	0.97	.
CCc1ccccc1-n1c(SCC(=O)Nc2ccc3c(c2)OCCO3)nc2[nH]ncc2c1=O	0.609	0.558	-2.31	0.0417
CCn1c2ccccc2c2nnc(SCCCn3c(=O)[nH]c4ccccc43)nc21	-1.07	-1.35	-3.47*	0.221
COc1ccc(S(=O)(=O)Nc2ccc(F)cc2)cc1N(C)S(=O)(=O)c1ccc(Cl)cc1	-4.99*	.	-2.3	.
CC1CCN(C(=O)/C(=C/c2ccccc2Cl)c2ccccc2)CC1	-9.06*	.	-3.89*	.
